The supplement of paper PMC10941209

Test system: HFF
Assay: cell viability relative to DMSO control; higher = less cytotoxic
Details: 1 µM; 72 h
Procedure: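 Single-dose cytotoxicity screen of the MMV Pandemic Response Box at 1 uM on human foreskin fibroblasts (HFF), 72 h at 37 C. Viability measured by MTT (OD 550 nm) and normalised to the DMSO control (% survival).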

Compound	cell viability [%]
CC(C)(C)c1ccc(OCCn2nc(C(=O)O)c3ccccc3c2=O)cc1	70
CCCCCCCCC(CP(=O)(O)C(C)N)C(=O)O (stereo not given)	61.8
COc1ccc(C)cc1NC(=O)c1ccc(S(=O)(=O)N2CCCCC2)cc1	76.4
CC(C)(C)NC(=O)[C@@H]1CN(Cc2cnc3occc3c2)CCN1C[C@@H](O)C[C@@H](Cc1ccccc1)C(=O)N[C@H]1c2ccccc2C[C@H]1O	72.6
Nc1nc2c(ncn2COC(CO)CO)c(=O)[nH]1	68.6
Fc1ccc(-c2nc(-c3c[nH]c4ccc(Br)cc34)[nH]c2-c2ccc(F)cc2)cc1	67.2
COc1ccc(OCc2ccc(COc3c(Cl)cccc3Cl)cc2)c(Cl)c1	60.4
CN(Cc1ccc(C(C)(C)C)cc1)Cc1cccc2ccccc12	62.8
CC[C@@]1(O)C(=O)OCc2c1cc1n(c2=O)Cc2cc3c([N+](=O)[O-])cccc3nc2-1	53.1
Clc1cc(Cl)c2c(c1)CCc1ccccc1C2n1ccnc1 (stereo not given)	80.7
C=C(C)n1c(=O)n(Cc2ccccc2C)c2ccccc21	63
CC1(C)CC(NC(=O)C(=O)Nc2ccc(Cl)cc2)CC(C)(C)N1	69.1
C[C@@H](c1nc(-c2ccc(C#N)cc2)cs1)[C@](O)(Cn1cncn1)c1ccc(F)cc1F	62.9
CCCCc1ccc(S(=O)(=O)Nc2cc(C)on2)cc1	63.3
CC(C)(C)c1ccc(Oc2ccc(N)cc2)cc1	68.3
CS(=O)(=O)c1ccc(Oc2ccc(Cl)cc2)cc1	69.7
CCOC(=O)N1CCN(c2ccc(Cl)cc2)CC1	64
COc1ccc2nc(-c3ccccc3)cc(O)c2c1	75
O=C(Nc1ncc(Cc2cccc3ccccc23)s1)C1CCCCC1	58.6
O=C(Nc1ccc(Cl)c(C(F)(F)F)c1)C(CCCl)C(=O)Nc1ccc(Cl)c(C(F)(F)F)c1	79

Compound	cell viability [%]
Cn1c2ccccc2c(=O)c2c(O)cccc21	65.8
O=C(O)c1ccccc1Sc1ncnc2sc3c(c12)CCC3	67.7
COc1cc(NCc2ccc3nc(N)nc(N)c3c2C)cc(OC)c1OC	63.7
Nc1cnn(C2OC(CO)C(O)C2O)c(=O)n1 (stereo not given)	63.5
Nc1nc2c(ncn2COCCO)c(=O)[nH]1	68.8
O=C(Nc1ccccc1C(=O)O)c1cccc(Oc2ccccc2)c1	67.4
CC1(C)C[C@H]1C(=O)N/C(=C\CCCCSC[C@@H](N)C(=O)O)C(=O)O	71.5
Oc1cc(-c2cccc3ccccc23)[nH]n1	66.8
O=C(Nc1[nH]c(=O)ncc1F)c1ccccc1	64.8
O=C(O)/C=C/C=C/c1cccc(Oc2cc(Cl)cc(Cl)c2)c1	63.3
Cc1cc(C)n(O)c(=O)c1	68.5
Cc1cccc(CC(=O)N[C@H]2CCOC2=O)c1	77.2
O=C1C=C(c2ccccc2)S(=O)(=O)c2ccccc21	67.5
Nc1nc(Nc2ccc3nc(-c4ccc(F)cc4)cc(N)c3c2)cc(-c2ccccc2)n1	78.1
CC(C)Oc1ccc(-n2cnc3cc(/C=C\c4ccc(C(C)(C)O)cc4)ccc32)cc1	64.2
CCc1nc2ccc(Cl)cn2c1C(=O)NCc1ccc(N2CCC(c3ccc(OC(F)(F)F)cc3)CC2)cc1	63.2
COc1ccc(-n2cnc3cc(NCc4ccco4)ccc32)cc1	52
O=c1[nH]cnc2c1ncn2[C@H]1CC[C@@H](CO)O1	72.2
O=c1cc(NCCCN[C@@H]2CCOc3c(Br)cc(Br)cc32)[nH]c2ccsc12	79.4
N=C(N)NCCCCC(=O)Nc1cc(C(F)(F)F)cc(NC(=O)c2cc(C(=O)Nc3cc(C(F)(F)F)cc(NC(=O)CCCCNC(=N)N)c3O[C@@H]3CCNC3)ncn2)c1O[C@@H]1CCNC1	57.6
